Experimental data reported in PubChem BioAssay AID1159580 (chemical genetic matrix, 2015).
Where “and” joins values, the source holds several entries; their conditions need not be identical. Identical values can stand only once. The whole screen tested about 5,500 compounds, of which about 2,000 (36%) were called active. Inconclusive results (about 18%) are left out. Cut-off read from the data, not from the text of the source: active = normalized growth mostly below about 0.91 (no sharp cut-off); inconclusive = no clear call, values can overlap the other calls; inactive = mostly above about 0.92. The list shows a part of the results.

Assay: chemical genetic growth profiling, strain panel (AID 1159580);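 note: tested at 20 µM; growth read once vehicle control cultures reached saturation at 30 °C; 1 = growth at the plate median or of vehicle wells; lower values mean less growth of the strain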
Conditions: S. cerevisiae deletion strains, growth OD

Measured: normalized growth

C[C@@H]1CC[C@@]23CCC4(C)[C@@](C=CC5[C@@]6(C)CCC(=O)C(C)(C)C6CC[C@]54C)(OC2=O)C3[C@H]1C (stereo not given in full)
inactive: locus YAL013W, strain DEP1, stronger effect = lower value 1.03 | locus YAL021C, strain ccr4, stronger effect = lower value 0.998 | locus YAL026C, strain drs2, stronger effect = lower value 1.01 | locus YAL030W, strain snc1, stronger effect = lower value 0.998 | locus YBL061C, strain skt5, stronger effect = lower value 0.994 | locus YBR009C, strain hhf1, stronger effect = lower value 1.02 | locus YBR021W, strain FUR4, stronger effect = lower value 1.01 | locus YBR023C, strain chs3, stronger effect = lower value 1 | locus YBR171W, strain sec66, stronger effect = lower value 0.99 | locus YBR229C, strain ROT2, stronger effect = lower value 1.02 | locus YBR231C, strain swc5, stronger effect = lower value 1.01 | locus YBR279W, strain paf1, stronger effect = lower value 0.99 | locus YCL011C, strain gbp2, stronger effect = lower value 1.02 | locus YCL016C, strain dcc1, stronger effect = lower value 0.981 | locus YCL029C, strain bik1, stronger effect = lower value 1.03 | locus YCL061C, strain MRC1, stronger effect = lower value 1.01 | locus YCL069W, strain vba3, stronger effect = lower value 0.997 | locus YCR088W, strain abp1, stronger effect = lower value 0.992 | locus YDL005C, strain med2, stronger effect = lower value 1 | locus YDL035C, strain GPR1, stronger effect = lower value 1.02 | locus YDL040C, strain nat1, stronger effect = lower value 0.997 | locus YDL074C, strain BRE1, stronger effect = lower value 1.01 | locus YDL101C, strain DUN1, stronger effect = lower value 1.03 | locus YDL185W, strain tfp1, stronger effect = lower value 0.989 | locus YDL192W, strain arf1, stronger effect = lower value 1.01 | locus YDR001C, strain nth1, stronger effect = lower value 0.987 | locus YDR069C, strain doa4, stronger effect = lower value 1 | locus YDR101C, strain arx1, stronger effect = lower value 1.01 | locus YDR137W, strain rgp1, stronger effect = lower value 1.04 | locus YDR150W, strain NUM1, stronger effect = lower value 1.02 | locus YDR159W, strain sac3, stronger effect = lower value 1 | locus YDR162C, strain NBP2, stronger effect = lower value 1.04 | locus YDR195W, strain ref2 0.957 | locus YDR297W, strain sur2, stronger effect = lower value 1.02 | locus YDR318W, strain mcm21, stronger effect = lower value 1.04 | locus YDR334W, strain swr1, stronger effect = lower value 0.998 | locus YDR335W, strain msn5, stronger effect = lower value 1 | locus YDR388W, stronger effect = lower value 1 | locus YDR392W, strain spt3, stronger effect = lower value 1.01 | locus YDR502C, strain sam2, stronger effect = lower value 1.02 | locus YEL003W, strain gim4, stronger effect = lower value 1.01 | locus YEL037C, strain rad23, stronger effect = lower value 1.01 | locus YEL061C, strain CIN8 (second series), stronger effect = lower value 0.99 | locus YEL061C, strain CIN8, stronger effect = lower value 1.02 | locus YER015W, strain faa2, stronger effect = lower value 1.01 | locus YER016W, strain bim1, stronger effect = lower value 0.993 | locus YER110C, stronger effect = lower value 1.01 | locus YER111C, strain swi4, stronger effect = lower value 0.995 | locus YER155C, strain BEM2 (second series), stronger effect = lower value 1.01 | locus YER155C, strain BEM2, stronger effect = lower value 1.02 | locus YER167W, strain BCK2, stronger effect = lower value 1.01 | locus YFR010W, strain ubp6, stronger effect = lower value 1.02 | locus YGL078C, strain dbp3, stronger effect = lower value 1.01 | locus YGL086W, strain mad1, stronger effect = lower value 1 | locus YGL167C, strain pmr1, stronger effect = lower value 0.994 | locus YGL173C, strain kem1, stronger effect = lower value 1.01 | locus YGL227W, strain vid30, stronger effect = lower value 0.983 | locus YGL240W, strain doc1, stronger effect = lower value 1.03 | locus YGL248W, strain PDE1, stronger effect = lower value 1.02 | locus YGL253W, strain hxk2, stronger effect = lower value 1 | locus YGR135W, strain pre9, stronger effect = lower value 1 | locus YGR229C, strain SMI1, stronger effect = lower value 1.02 | locus YGR252W, strain gcn5, stronger effect = lower value 1.02 | locus YHR013C, strain ard1, stronger effect = lower value 0.986 | locus YHR027C, strain rpn1, stronger effect = lower value 1.01 | locus YHR030C, strain SLT2, stronger effect = lower value 1.02 and 0.996 | locus YHR079C, strain IRE1 (second series), stronger effect = lower value 1.02 | locus YHR079C, strain IRE1, stronger effect = lower value 1.01 | locus YHR129C, strain ARP1, stronger effect = lower value 1.02 | locus YHR142W, strain chs7, stronger effect = lower value 0.97 | locus YHR200W, strain rpn10, stronger effect = lower value 1.02 | locus YIL066C, strain RNR3, stronger effect = lower value 1.03 | locus YIL073C, strain SPO22, stronger effect = lower value 1 | locus YIL125W, strain kgd1, stronger effect = lower value 0.992 | locus YIR030C, strain dcg1, stronger effect = lower value 1.04 | locus YJL092W, strain hpr5, stronger effect = lower value 0.989 | locus YJL095W, strain BCK1 (second series), stronger effect = lower value 1 | locus YJL095W, strain BCK1, stronger effect = lower value 1.04 and 0.991 | locus YJL115W, strain asf1, stronger effect = lower value 0.993 | locus YJL129C, strain trk1, stronger effect = lower value 0.98 | locus YJL134W, strain LCB3, stronger effect = lower value 1.01 | locus YJL154C, strain vps35, stronger effect = lower value 0.981 | locus YJL164C, strain tpk1, stronger effect = lower value 1.01 | locus YJL166W, strain qcr8, stronger effect = lower value 1.01 | locus YJL168C, strain set2, stronger effect = lower value 1.01 | locus YJL187C, strain SWE1 (second series), stronger effect = lower value 1.03 | locus YJL187C, strain SWE1, stronger effect = lower value 0.993 | locus YJR043C, strain POL32, stronger effect = lower value 1.02 | locus YJR066W, strain TOR1, stronger effect = lower value 0.953 | locus YKL009W, strain mrt4, stronger effect = lower value 1.01 | locus YKL068W, stronger effect = lower value 1.02 | locus YKL085W, strain MDH1 (second series), stronger effect = lower value 1 | locus YKL085W, strain MDH1, stronger effect = lower value 1 | locus YKL160W, strain elf1, stronger effect = lower value 0.999 | locus YKR001C, strain vps1, stronger effect = lower value 0.977 | locus YKR026C, strain gcn3, stronger effect = lower value 1 | locus YKR091W, strain srl3, stronger effect = lower value 0.994 | locus YLL001W, strain dnm1, stronger effect = lower value 0.982 | locus YLL026W, stronger effect = lower value 1 | locus YLL041C, strain sdh2, stronger effect = lower value 1 | locus YLR027C, strain aat2, stronger effect = lower value 1.02 | locus YLR039C, strain RIC1, stronger effect = lower value 1.05 | locus YLR058C, strain SHM2, stronger effect = lower value 1.02 | locus YLR102C, strain apc9, stronger effect = lower value 1.01 | locus YLR113W, strain HOG1, stronger effect = lower value 1 | locus YLR221C, strain rsa3, stronger effect = lower value 0.988 | locus YLR258W, strain gsy2, stronger effect = lower value 1.01 | locus YLR262C, strain YPT6 (second series), stronger effect = lower value 1.02 | locus YLR262C, strain YPT6, stronger effect = lower value 1.07 | locus YLR268W, strain sec22, stronger effect = lower value 0.995 | locus YLR320W, strain mms22, stronger effect = lower value 1 | locus YLR330W, strain CHS5, stronger effect = lower value 1.02 | locus YLR342W, strain FKS1 (second series), stronger effect = lower value 1.01 | locus YLR342W, strain FKS1, stronger effect = lower value 1.01 | locus YLR357W, strain rsc2, stronger effect = lower value 0.991 | locus YLR370C, strain arc18, stronger effect = lower value 0.996 | locus YLR384C, strain iki3, stronger effect = lower value 0.989 | locus YLR418C, strain cdc73, stronger effect = lower value 1.01 | locus YML016C, strain PPZ1, stronger effect = lower value 1.02 | locus YML032C, strain rad52, stronger effect = lower value 1.04 | locus YML120C, strain ndi1, stronger effect = lower value 0.994 | locus YML124C, strain tub3, stronger effect = lower value 1.02 | locus YMR058W, strain fet3, stronger effect = lower value 1.01 | locus YMR078C, strain ctf18, stronger effect = lower value 1.09 | locus YMR125W, strain sto1, stronger effect = lower value 0.978 | locus YMR129W, stronger effect = lower value 0.99 | locus YMR205C, strain PFK2, stronger effect = lower value 0.983 | locus YMR223W, strain ubp8, stronger effect = lower value 1.04 | locus YMR231W, strain pep5, stronger effect = lower value 0.993 | locus YMR307W, strain GAS1, stronger effect = lower value 1.06 | locus YNL067W, strain RPL9B, stronger effect = lower value 1.02 | locus YNL071W, strain lat1, stronger effect = lower value 1.01 | locus YNL153C, strain GIM3, stronger effect = lower value 1.03 | locus YNL183C, strain NPR1, stronger effect = lower value 0.964 | locus YNL209W, strain ssb2, stronger effect = lower value 0.988 | locus YNL233W, strain BNI4, stronger effect = lower value 1.03 | locus YNL248C, strain rpa49, stronger effect = lower value 1.02 | locus YNL250W, strain rad50, stronger effect = lower value 1 | locus YNL271C, strain bni1, stronger effect = lower value 1.01 | locus YNL298W, strain CLA4, stronger effect = lower value 1.01 | locus YNL307C, strain MCK1, stronger effect = lower value 1.02 | locus YNL322C, strain KRE1 (second series), stronger effect = lower value 1 | locus YNL322C, strain KRE1, stronger effect = lower value 1.01 | locus YNR049C, strain mso1, stronger effect = lower value 0.994 | locus YNR052C, strain pop2, stronger effect = lower value 1.02 | locus YOL006C, strain TOP1, stronger effect = lower value 1 | locus YOL012C, strain htz1 1.03 | locus YOL147C, strain pex11, stronger effect = lower value 1.01 | locus YOR001W, strain rrp6, stronger effect = lower value 1.02 | locus YOR061W, strain CKA2, stronger effect = lower value 1.01 | locus YOR069W, strain VPS5, stronger effect = lower value 1.01 | locus YOR070C, strain gyp1, stronger effect = lower value 0.995 | locus YOR080W, strain dia2, stronger effect = lower value 0.996 | locus YOR083W, strain WHI5, stronger effect = lower value 1.01 | locus YOR106W, strain vam3, stronger effect = lower value 1 | locus YOR136W, strain idh2, stronger effect = lower value 1.01 | locus YOR144C, strain elg1, stronger effect = lower value 1.02 | locus YOR184W, strain ser1, stronger effect = lower value 1.01 | locus YOR231W, strain MKK1, stronger effect = lower value 1.01 | locus YOR265W, strain rbl2, stronger effect = lower value 1.01 | locus YOR270C, strain vph1, stronger effect = lower value 1.03 | locus YOR290C, strain snf2, stronger effect = lower value 0.97 | locus YOR316C, strain cot1, stronger effect = lower value 1.03 | locus YPL051W, strain arl3, stronger effect = lower value 1.04 | locus YPL078C, strain atp4, stronger effect = lower value 1.01 | locus YPL106C, strain sse1, stronger effect = lower value 1.01 | locus YPL240C, strain hsp82, stronger effect = lower value 0.996 | locus YPL256C, strain CLN2, stronger effect = lower value 0.987 | locus YPR119W, strain clb2, stronger effect = lower value 1.02 | locus YPR141C, strain kar3, stronger effect = lower value 1.04 | locus YPR163C, strain tif3, stronger effect = lower value 1.01 | locus YPR167C, strain met16, stronger effect = lower value 1.01 | strain wtn01, stronger effect = lower value 0.995
active: locus YHR094C, strain hxt1, stronger effect = lower value 1.11 [resistant] | locus YLR371W, strain rom2, stronger effect = lower value 1.1 [resistant]
